According to PubChem BioAssay (EPA / NIEHS):
Calls of active or inactive are those of the source. How the source made its calls: active means hit-call score of the fitted dose curve at least 0.9, where 1 is the maximum; inactive means score below 0.9.

What was measured:
[1] = BSK_3C_SRB: Viability Assessment in the BioMAP Diversity Plus: 3C Assay (AID 2283023); conditions: primary human endothelial cells (HUVEC);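 further: fitted both ways against DMSO so a hit may be signal rise or drop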
Outline: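 Primary human umbilical vein endothelial cells in the 3C system were read 24 h after compound dosing. Total protein was stained with 0.1% sulforhodamine B after 10% TCA fixation and read at 560 nm, with bidirectional fitting against DMSO as baseline.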

[2] = read-out: Matrix Metallopeptidase 1 (MMP1), MMP1 (gene 4312); test: BSK_BE3C_MMP1: BioMAP Diversity Plus: BE3C Assay for Matrix Metallopeptidase 1 (MMP1) Biomarker Activity (AID 2283024); conditions: primary human bronchial epithelial cells; actives raise or lower the signal
Outline: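 ELISA measurement of MMP-1 after 24 h compound exposure of primary human bronchial epithelial cells. Changes in either direction fitted relative to DMSO; parallel SRB staining checked overt cytotoxicity.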

[3] = BSK_3C_Vis: BioMAP Diversity Plus: 3C Assay for Morphology Visualization (AID 2283025); conditions: primary human endothelial cells (HUVEC);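 further: fitted both ways so gain or loss versus DMSO counts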
Outline: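 Light-microscopy visualization of HUVEC cultures at 24 h post-treatment, with DMSO as baseline for bidirectional fitting.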

[4] = read-out: Pselectin, SELP (gene 6403); test: BSK_4H_Pselectin: BioMAP Diversity Plus: 4H Assay for Pselectin Biomarker Activity (AID 2283026); conditions: primary human endothelial cells (HUVEC); actives raise or lower the signal
Outline: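 ELISA of surface P-selectin on HUVEC, 24 h after dosing, with parallel SRB staining (0.1% after 10% TCA fixation, 560 nm) for overt cytotoxicity. Activity fitted in both directions relative to DMSO.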

[5] = BSK_4H_SRB: Viability Assessment in the BioMAP Diversity Plus: 4H Assay (AID 2283027); conditions: primary human endothelial cells (HUVEC);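 further: cells exposed to compound for 24 h before staining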;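 on AC50: curves fitted both ways versus DMSO so AC50 may be loss or gain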
Outline: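 Cytotoxicity readout: sulforhodamine B (0.1%) staining of total protein after 10% TCA fixation, measured at 560 nm in human umbilical vein endothelium at 24 h. DMSO set the baseline; fitting was bidirectional.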

[6] = BSK_BE3C_SRB: Viability Assessment in the BioMAP Diversity Plus: BE3C Assay (AID 2283028); conditions: primary human bronchial epithelial cells;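 on AC50: fitted both ways so AC50 may mark signal gain or loss versus DMSO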
Outline: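 Human primary bronchial epithelial cells were exposed to test chemicals for 24 h. Total protein in parallel cultures was then measured by staining with 0.1% sulforhodamine B after 10% TCA fixation, with absorbance read at 560 nm. Activity was fitted bidirectionally against DMSO.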

[7] = read-out: Thrombomodulin, THBD (gene 7056); test: BSK_3C_Thrombomodulin: BioMAP Diversity Plus: 3C Assay for Thrombomodulin Biomarker Activity (AID 2283029); conditions: primary human endothelial cells (HUVEC); actives raise or lower the signal
Outline: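 ELISA measurement of thrombomodulin on HUVEC surface 24 h after chemical dosing; activity fitted in both directions relative to DMSO vehicle.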

[8] = read-out: Urokinase-type plasminogen activator receptor (uPAR), PLAUR (gene 5329); test: BSK_4H_uPAR: BioMAP Diversity Plus: 4H Assay for Urokinase-type plasminogen activator receptor (uPAR) Biomarker Activity (AID 2283030); conditions: primary human endothelial cells (HUVEC); actives raise or lower the signal
Outline: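 Primary human umbilical vein endothelial cells were exposed to chemical for 24 h before cell-surface uPAR was quantified by ELISA. Activity was fitted bidirectionally against the DMSO negative control baseline.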

[9] = read-out: Vascular endothelial growth factor receptor 2 (Homo sapiens) (UniProt P35968); test: BSK_4H_VEGFRII: BioMAP Diversity Plus: 4H Assay for Vascular endothelial growth factor receptor 2 (VEGFR2) Biomarker Activity (AID 2283031); conditions: primary human endothelial cells (HUVEC); actives raise or lower the signal
Outline: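 Primary human umbilical vein endothelial cells in the BioMAP 4H system were dosed with test chemical, and 24 h later VEGFRII was measured by ELISA. Activity was fitted bidirectionally against DMSO as negative control and baseline.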

[10] = read-out: Human Leukocyte Antigen - DR isotype (HLADR), HLA-DRA (gene 3122); test: BSK_BE3C_HLADR: BioMAP Diversity Plus: BE3C Assay for Human Leukocyte Antigen - DR isotype (HLADR) Biomarker Activity (AID 2283032); conditions: primary human bronchial epithelial cells; actives raise or lower the signal
Outline: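 Cell-surface HLA-DR ELISA readout at 24 h after dosing in the BE3C primary human lung bronchial epithelial system; gain or loss of signal against DMSO, with parallel sulforhodamine B staining of total protein for overt cytotoxicity.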

[11] = read-out: Vascular cell adhesion molecule 1 (VCAM1), VCAM1 (gene 7412); test: BSK_4H_VCAM1: BioMAP Diversity Plus: 4H Assay for Vascular cell adhesion molecule 1 (VCAM1) Biomarker Activity (AID 2283033); conditions: primary human endothelial cells (HUVEC); actives raise or lower the signal
Outline: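 VCAM-1 ELISA read 24 h after chemical dosing of HUVEC in the BioMAP 4H system, with gain or loss of signal fitted relative to DMSO. Parallel SRB staining (560 nm) checked overt cytotoxicity.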

[12] = read-out: Interferon-gamma inducible Protein 10 (IP10), CXCL10 (gene 3627); test: BSK_BE3C_IP10: BioMAP Diversity Plus: BE3C Assay for Interferon-gamma inducible Protein 10 (IP10) Biomarker Activity (AID 2283034); conditions: primary human bronchial epithelial cells; actives raise or lower the signal
Outline: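 IP-10 quantified by ELISA in human primary bronchial epithelial cell cultures at 24 hours post-dosing. Gain or loss of signal fitted relative to DMSO; parallel SRB staining assessed overt cytotoxicity.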

[13] = read-out: Monokine induced gamma interferon (MIG), CXCL9 (gene 4283); test: BSK_BE3C_MIG: BioMAP Diversity Plus: BE3C Assay for Monokine induced gamma interferon (MIG) Biomarker Activity (AID 2283035); conditions: primary human bronchial epithelial cells; actives raise or lower the signal
Outline: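 hu bronchial epithelial 1° cells, 24 h cpd; MIG by ELISA; bidirectional fit, DMSO = baseline.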

[14] = read-out: Transforming growth factor beta 1 (TGFb1), TGFB1 (gene 7040); test: BSK_BE3C_TGFb1: BioMAP Diversity Plus: BE3C Assay for Transforming growth factor beta 1 (TGFb1) Biomarker Activity (AID 2283036); conditions: primary human bronchial epithelial cells; actives raise or lower the signal
Outline: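 ELISA readout of TGF-b1 from human lung bronchial epithelial primary cells, taken 24 h post-treatment. Gain or loss of signal fitted relative to DMSO baseline, with parallel SRB staining for overt cytotoxicity.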

[15] = read-out: Plasminogen activator inhibitor-1 (PAI1), SERPINE1 (gene 5054); test: BSK_BE3C_PAI1: BioMAP Diversity Plus: BE3C Assay for Plasminogen activator inhibitor-1 (PAI1) Biomarker Activity (AID 2283037); conditions: primary human bronchial epithelial cells; actives raise or lower the signal
Outline: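 PAI-1 was measured by ELISA in human primary bronchial epithelial cultures 24 h after chemical dosing, with cytotoxicity checked by SRB total-protein staining in parallel cultures. Activity was fitted in both directions relative to DMSO.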

[16] = read-out: Urokinase-type plasminogen activator receptor (uPAR), PLAUR (gene 5329); test: BSK_BE3C_uPAR: BioMAP Diversity Plus: BE3C Assay for Urokinase-type plasminogen activator receptor (uPAR) Biomarker Activity (AID 2283039); conditions: primary human bronchial epithelial cells; actives raise or lower the signal
Outline: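 uPAR levels were measured by ELISA after 24 h compound treatment of primary human bronchial epithelial cells, fitted in both directions relative to DMSO. Parallel SRB staining served as the cytotoxicity read-out.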

[17] = read-out: Interleukin-6 (IL6), IL6 (gene 3569); test: BSK_CASM3C_IL6: BioMAP Diversity Plus: CASM3C Assay for Interleukin-6 (IL6) Biomarker Activity for (AID 2283040); conditions: primary human coronary artery smooth muscle cells; actives raise or lower the signal
[18] = read-out: Tissue plasminogen activator (tPA), PLAT (gene 5327); test: BSK_BE3C_tPA: BioMAP Diversity Plus: BE3C Assay for Tissue plasminogen activator (tPA) Biomarker Activity (AID 2283041); conditions: primary human bronchial epithelial cells; actives raise or lower the signal
Outline: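 tPA measured by ELISA 24 h after dosing human primary bronchial epithelial cells (BE3C system). Changes in either direction were fitted against DMSO. Parallel cultures were stained with SRB to flag overt cytotoxicity.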

[19] = read-out: Interleukin-8 (IL8), CXCL8 (gene 3576); test: BSK_CASM3C_IL8: BioMAP Diversity Plus: CASM3C Assay for Interleukin-8 (IL8) Biomarker Activity (AID 2283042); conditions: primary human coronary artery smooth muscle cells; actives raise or lower the signal;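 further: IL-8 protein level quantified by ELISA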
[20] = read-out: urokinase plasminogen activator (uPA), PLAU (gene 5328); test: BSK_BE3C_uPA: BioMAP Diversity Plus: BE3C Assay for urokinase plasminogen activator (uPA) Biomarker Activity (AID 2283038); conditions: primary human bronchial epithelial cells; actives raise or lower the signal
Outline: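 Human primary bronchial epithelial cells were exposed to chemical for 24 h, then uPA levels were measured by ELISA. Responses were fitted bidirectionally against DMSO as negative control and baseline. Parallel SRB staining of total protein gauged overt cytotoxicity.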

Measured: AC50

N[C@@H](Cc1c[nH]c2ccccc12)C(=O)O
inactive: [1] | [2] | [3] | [4] | [5] | [6] | [7] | [8] | [9] | [10] | [11] | [12] | [13] | [14] | [15] | [16] | [17] | [18] | [19]

CCCCC(CC)COC(=O)CCCCCCCC(=O)OCC(CC)CCCC (stereo unspecified)
inactive: [1] | [2] | [3] | [4] | [5] | [6] | [7] | [8] | [9] | [10] | [11] | [12] | [13] | [14] | [15] | [16] | [17] | [18] | [19]

O=Cc1ccccc1C=O
inactive: [1] | [2] | [3] | [4] | [5] | [6] | [7] | [8] | [9] | [10] | [11] | [12] | [13] | [14] | [15] | [20] | [16] | [18] | [19]

Oc1ccccc1O
inactive: [2] | [3] | [6] | [7] | [8] | [9] | [10] | [12] | [13] | [14] | [15] | [20] | [16] | [17] | [18] | [19]
active: [1] 4.44 µM | [4] 9.58 µM | [5] 5.94 µM | [11] 5.53 µM

O=NO
inactive: [1] | [2] | [3] | [4] | [5] | [6] | [7] | [8] | [9] | [10] | [11] | [12] | [13] | [14] | [15] | [16] | [17] | [18] | [19]

CCCC[C@H]1CN(CC2CCOCC2)C(=O)OC12CCN(C1(C)CCN(C(=O)c3c(C)ncnc3C)CC1)CC2
inactive: [1] | [2] | [3] | [4] | [5] | [6] | [7] | [8] | [9] | [10] | [11] | [12] | [13] | [14] | [15] | [20] | [16] | [17] | [18] | [19]

CCCCCCCCCCCCCCOS(=O)(=O)O
inactive: [1] | [3] | [4] | [5] | [8] | [9] | [17] | [19]
active: [2] 31.8 µM | [6] 21.2 µM | [7] 33.8 µM | [10] 20 µM | [11] 20 µM | [12] 17.4 µM | [13] 34.2 µM | [14] 30.5 µM | [15] 20 µM | [20] 28.6 µM | [16] 16.1 µM | [18] 18.8 µM
